Test results: PubChem BioAssay (EPA / NIEHS)
Where “and” joins values, the source holds several entries; their conditions need not be identical. Equal values may be shown once. Results filed as inconclusive are left out. Some structures have more than one record in an assay (separate samples or runs), and their calls can disagree. Calls of active or inactive are those of the source. How the source made its calls: active means hit-call score of the fitted dose curve at least 0.9, where 1 is the maximum; inconclusive means response in the unintended direction; inactive means score below 0.9.

Assays:
[1] = target: Retinoic acid receptor RXR-alpha (Homo sapiens) (UniProt P19793); assay: OT_NURR1_NURR1RXRa_0480: Odyssey Thera (OT) 8-hour HEK293T Protein Complementation Assay for Nurr1/retinoid X receptor (RXR) (AID 2283385)
Method in brief: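 Interaction of Nurr1 with RXRα read as reconstituted reporter fluorescence in a HEK293T fragment-complementation system, 8 h post-treatment; increase over DMSO baseline analysed.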

[2] = target: Retinoic acid receptor RXR-alpha (Homo sapiens) (UniProt P19793); assay: OT_NURR1_NURR1RXRa_1440: Odyssey Thera (OT) 24-hour HEK293T Protein Complementation Assay for Nurr1/retinoid X receptor (RXR) (AID 2283386)
Method in brief: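 Gain in fluorescence, fitted relative to DMSO, reflects Nurr1–RXRα association in HEK293T cells after 24 h dosing. Bait and prey are each linked to a reporter-protein fragment that reassembles on interaction.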

[3] = target: Peroxisome proliferator-activated receptor gamma (Homo sapiens) (UniProt P37231); assay: OT_PPARg_PPARgSRC1_0480: Odyssey Thera (OT) 8-hour Protein-Complementation Assay for Peroxisome Proliferator-activated Receptor Gamma / SRC-1 Co-activator (AID 2283387);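 further: nuclear to cytoplasmic split Venus YFP fluorescence ratio reporting PPARg SRC-1 interaction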
Method in brief: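 Protein-fragment complementation in HEK293T: Venus YFP halves (residues 1-158, 159-239, mutated to IFP1/IFP2) fused to PPARg/SRC-1. 8 h exposure; N/C ratio at 488 nm; DMSO negative control.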

[4] = target: Peroxisome proliferator-activated receptor gamma (Homo sapiens) (UniProt P37231); assay: OT_PPARg_PPARgSRC1_1440: Odyssey Thera (OT) 24-hour Protein-Complementation Assay for Peroxisome Proliferator-activated Receptor Gamma/ SRC-1 Co-activator (AID 2283388);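 further: nuclear to cytoplasmic ratio of reconstituted Venus YFP fluorescence in fixed imaged cells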
Method in brief: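 Cells carrying the PPARg/SRC-1 fragment-complementation reporter receive compound for 24 hours, are fixed and counterstained with Draq5, then imaged. Increased nuclear relative to cytoplasmic YFP fluorescence above DMSO baseline indicates binding activity.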

Retinoic acid receptor RXR-alpha (Homo sapiens), sequence (P19793 whole entry, looked up, the tested form may be a part): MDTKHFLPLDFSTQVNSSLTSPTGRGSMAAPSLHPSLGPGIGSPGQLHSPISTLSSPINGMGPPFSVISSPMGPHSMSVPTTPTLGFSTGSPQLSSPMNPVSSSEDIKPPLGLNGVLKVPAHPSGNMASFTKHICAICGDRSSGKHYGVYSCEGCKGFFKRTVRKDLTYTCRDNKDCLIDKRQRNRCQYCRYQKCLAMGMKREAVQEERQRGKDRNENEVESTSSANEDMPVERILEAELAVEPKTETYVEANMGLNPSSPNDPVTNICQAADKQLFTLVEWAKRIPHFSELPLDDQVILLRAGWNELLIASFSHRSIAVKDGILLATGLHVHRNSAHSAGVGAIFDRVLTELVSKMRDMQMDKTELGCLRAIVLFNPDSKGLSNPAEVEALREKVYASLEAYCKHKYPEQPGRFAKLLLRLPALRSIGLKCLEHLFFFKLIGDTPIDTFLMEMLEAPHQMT
Peroxisome proliferator-activated receptor gamma (Homo sapiens), sequence (P37231 whole entry, looked up, the tested form may be a part): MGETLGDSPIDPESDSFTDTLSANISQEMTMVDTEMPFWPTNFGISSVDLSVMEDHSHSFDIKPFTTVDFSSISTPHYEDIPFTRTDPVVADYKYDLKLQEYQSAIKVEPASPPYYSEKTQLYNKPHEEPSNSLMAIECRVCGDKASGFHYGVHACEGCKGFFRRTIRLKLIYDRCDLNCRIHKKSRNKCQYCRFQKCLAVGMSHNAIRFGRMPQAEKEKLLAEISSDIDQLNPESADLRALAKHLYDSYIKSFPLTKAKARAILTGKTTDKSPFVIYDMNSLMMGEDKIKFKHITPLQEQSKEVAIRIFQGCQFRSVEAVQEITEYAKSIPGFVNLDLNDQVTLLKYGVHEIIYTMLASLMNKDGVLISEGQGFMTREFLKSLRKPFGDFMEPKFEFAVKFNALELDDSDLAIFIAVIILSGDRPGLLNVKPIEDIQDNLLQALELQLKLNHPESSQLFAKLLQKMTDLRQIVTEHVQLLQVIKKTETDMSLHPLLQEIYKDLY

Row | Structure (SMILES) | outcome [1] | outcome [2] | AC50 [2] | outcome [3] | outcome [4] | AC50 [1]
1 | CC(C)(C)c1ccccc1 | inactive | inactive |  |  |  | 
2 | CCCCC(CC)COP(=O)(OCC(CC)CCCC)OCC(CC)CCCC (centres undefined) | inactive | inactive | 76.1 µM (active) | inactive | inactive | 
3 | CC(=O)CC(c1ccccc1)c1c(O)c2ccccc2oc1=O (centres undefined) | inactive | inactive |  |  |  | 
4 | OCC(CO)n1cnc(-c2ccc(F)cc2)c1-c1ccnc(Oc2ccccc2)n1 | inactive | inactive |  | inactive |  | 
5 | Cc1ccc(C(C)(C)C)c(O)c1 | inactive | inactive | 78.7 µM (active) | inactive | inactive | 75 µM (active)
6 | CC(=O)S[C@H](C(=O)N[C@H]1Cc2ccccc2[C@H]2CCC[C@@H](C(=O)O)N2C1=O)C(C)C | inactive | inactive |  | inactive |  | 
7 | N[C@@H](Cc1c[nH]c2ccccc12)C(=O)O | inactive | inactive |  | inactive |  | 
8 | C#CC(O)C(CC)CCCC (centres undefined) |  |  | 76.3 µM (active) | inactive |  | 28.8 µM (active)
9 | O=C(O)c1[nH]n(-c2ccc(S(=O)(=O)O)cc2)c(=O)c1N=Nc1ccc(S(=O)(=O)O)cc1 | inactive | inactive |  | inactive |  | 
10 | CCCCCCCC(=O)OC | inactive | inactive |  | inactive |  | 
11 | O=C1O[C@H]([C@H](O)CO)C(O)=C1O | inactive | inactive |  | inactive |  | 
12 | CC(C)OC(=O)C(C)(C)Oc1ccc(C(=O)c2ccc(Cl)cc2)cc1 | inactive | inactive |  |  |  | 
13 | CCCCC(CC)COC(=O)CCCCCCCC(=O)OCC(CC)CCCC (centres undefined) | inactive | inactive |  |  |  | 
14 | CSc1ccc(Oc2ccc(S(N)(=O)=O)cc2CN(C)C)cc1C | inactive |  | 57.5 µM (active) and 19 µM (active) | inactive |  | 50 µM (active)
